Several values for one entry are separate records, joined by “and”; a condition that tells them apart may be missing. Equal values may be shown once. Where a name gives a salt, the structure may show the parent alone. Out of some 5,800 compounds screened, about 620 (11%) showed activity. Only a selection was taken, and actives are over-represented in it overall. Values without a mark were called inactive.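 The calls were made as follows: active = score above a cut-off or among the top three wells of a plate; in these data no inactive exceeds 0.85.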
Tested on: primary human hepatic stellate cells (donor 1)
Assay: scaled lipid accumulation score (0 = DMSO-like, 1 = nortriptyline-like); higher = stronger HSC inactivation (lipid re-accumulation), active = hit call of the paper
Settings: 48 h
Description: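 Primary lipid accumulation screen in primary human hepatic stellate cell myofibroblasts (donor 1, passage 8) in 384-well plates. 100 nL of library compound was pin-transferred into 30 µL medium in duplicate, and cells were treated for 48 h. The 'Scaled' score combines distance from plate baseline, toxicity and reproducibility penalties, and is normalised to nortriptyline (positive) and DMSO (negative) controls on each plate. A hit is defined as scaled >0.85 or among the top 3 wells per plate.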

[1] = library stock concentration: 1 mM
[2] = library stock concentration: 10 mM
[3] = library stock concentration: 9.7 mM
[4] = library stock concentration: 80 uM
[5] = library stock concentration: 400 uM
[6] = library stock concentration: 2 mM
[7] = library stock concentration: 3.33 mM

CN[C@@H]1C[C@H]2O[C@@](C)([C@@H]1OC)n1c3ccccc3c3c4c(c5c6ccccc6n2c5c31)C(=O)NC4 [Staurosporine]
scaled lipid accumulation score [1]: 0.546 (active)

COC(=O)[C@@]1(O)C[C@H]2O[C@]1(C)n1c3ccccc3c3c4c(c5c6ccccc6n2c5c31)C(=O)NC4
scaled lipid accumulation score (library stock concentration: 1.1 mM): 0.142

CN[C@@H]1C[C@H]2O[C@@](C)([C@@H]1OC)n1c3ccccc3c3c4c(c5c6ccccc6n2c5c31)C(=O)NC4 [staurosporine]
scaled lipid accumulation score (library stock concentration: 10.7 mM): 0.643

COC(=O)N1CCN(C(=O)Cc2ccc(Cl)c(Cl)c2)C(CN2CCCC2)C1.O=C(O)/C=C/C(=O)O (stereo unspecified)
scaled lipid accumulation score [2]: 0.902 (active)

O=C(Cc1ccc(Cl)c(Cl)c1)N1CCCCC1CN1CCCC1 (stereo unspecified)
scaled lipid accumulation score [2]: 0.581 and 0.566

COC(=O)N1CCN(C(=O)Cc2ccc(Cl)c(Cl)c2)C(CN2CCCC2)C1 (stereo unspecified)
scaled lipid accumulation score [2]: 0.05

CO[C@H]1CC=C2CCN3CCC4=C(CC(=O)OC4)[C@]23C1 [Dihydro-beta-erythroidine hydrobromide]
scaled lipid accumulation score [2]: ≤ -0.07

COc1ccc2c(c1OC)C(=O)OC2C1c2cc3c(cc2CCN1C)OCO3 (single isomer, unassigned; (+)) [(+)-Hydrastine]
scaled lipid accumulation score [2]: ≤ -0.07

CCCCC/C=C\C/C=C\C/C=C\C/C=C\CCCC(=O)Nc1cccc([N+](=O)[O-])c1 [Arachidonoyl m-Nitroaniline]
scaled lipid accumulation score [1]: ≤ 0

CN(C)C(=O)C(CCN1CCC(O)(c2ccc(Cl)cc2)CC1)(c1ccccc1)c1ccccc1.Cl
scaled lipid accumulation score [3]: 1.02 (active)

CN(C)C(=O)C(CCN1CCC(O)(c2ccc(Cl)cc2)CC1)(c1ccccc1)c1ccccc1.Cl [Loperamide hydrochloride]
scaled lipid accumulation score [2]: 1.46 (active)

CCOC(=O)C1(c2ccccc2)CCN(CCC(C#N)(c2ccccc2)c2ccccc2)CC1
scaled lipid accumulation score [2]: ≤ 0

O=C(N[C@H]1CN2CCC1CC2)c1cc2ccoc2cn1
scaled lipid accumulation score [2]: ≤ -0.055

Cl[C@H]1[C@H](Cl)[C@@H](Cl)[C@@H](Cl)[C@H](Cl)[C@H]1Cl [Lindane]
scaled lipid accumulation score (library stock concentration: 6.9 mM): ≤ -0.001 | scaled lipid accumulation score [2]: ≤ 0

OC[C@@H](O)[C@H]1O[C@@H]2O[C@H](C(Cl)(Cl)Cl)O[C@@H]2[C@H]1O
scaled lipid accumulation score [2]: ≤ 0

CN(C)NC(=O)CCC(=O)O [Daminozide]
scaled lipid accumulation score [4]: ≤ 0 | scaled lipid accumulation score [5]: ≤ 0 | scaled lipid accumulation score [6]: ≤ 0 | scaled lipid accumulation score [2]: ≤ 0

CC[C@@H](C(=O)[C@@H](C)[C@@H](O)[C@H](C)[C@@H]1O[C@@H]([C@@H](CC)C(=O)O)CC[C@@H]1C)[C@H]1O[C@]2(C=C[C@@H](O)[C@]3(CC[C@@](C)([C@H]4CC[C@](O)(CC)[C@H](C)O4)O3)O2)[C@H](C)C[C@@H]1C [Salinomycin, sodium]
scaled lipid accumulation score [2]: 0.422

Clc1ccc(C2=CCCC3CCC2N3)cn1 (stereo unspecified) [UB 165 fumarate]
scaled lipid accumulation score [2]: 0.039

NC1=NC(=O)C(c2ccccc2)O1 (stereo unspecified) [Pemoline]
scaled lipid accumulation score [2]: ≤ 0

C=C(C)[C@@H]1[C@H]2OC(=O)[C@@H]1[C@]1(O)C[C@H]3OC34C(=O)O[C@H]2[C@@]41C.CC(C)(O)[C@@H]1[C@H]2OC(=O)[C@@H]1[C@]1(O)C[C@H]3OC34C(=O)O[C@H]2[C@@]41C (stereo partly specified) [Picrotoxin]
scaled lipid accumulation score [2]: ≤ -0.055

O=C1C=C2C(=CCOC2O)O1 (stereo unspecified) [Patulin]
scaled lipid accumulation score [2]: 1.21 (active)

C[C@H](N)Cn1ccc2cc(F)c(Cl)cc21.O=C(O)/C=C/C(=O)O [Ro 60-0175 fumarate]
scaled lipid accumulation score [2]: 0.953 (active)

O=C[C@H](Cl)[C@@H](O)[C@H](O)[C@H](O)CO [2-Chloro-2-deoxy-D-glucose]
scaled lipid accumulation score [2]: ≤ -0.07

CCN1C[C@]2(COC)CC[C@H](O)[C@]34C1[C@@](O)([C@@H](OC)[C@H]23)[C@@]1(O)C[C@H](OC)[C@H]2C[C@@H]4[C@@H]1[C@H]2OC [Delsoline]
scaled lipid accumulation score: ≤ 0

CN(N=O)c1ccc(O)c(O)c1 [Me-3,4-dephostatin]
scaled lipid accumulation score [2]: ≤ -0.055

N=C(NCc1ccc(Cl)cc1)SCCCc1c[nH]cn1 [Clobenpropit]
scaled lipid accumulation score [2]: 0.903 (active)

Br.Br.N=C(NCc1ccc(Cl)cc1)SCCCc1c[nH]cn1 [Clobenpropit dihydrobromide]
scaled lipid accumulation score [2]: 1.53 (active)

Clc1ccc(C2CC3CCC2N3)cn1 (stereo unspecified)
scaled lipid accumulation score (library stock concentration: 24 mM): ≤ -0.012

C1=C2CCCN[C@H]2[C@@H]2C[C@H]1[C@H]1CCCCN1C2 [Aloperine]
scaled lipid accumulation score [7]: 0.028 | scaled lipid accumulation score [2]: 0.068

COc1cc(C=Cc2ccc(OC)c(O)c2)cc(OC)c1
scaled lipid accumulation score [1]: 0.176

Clc1ccc(N2CC3CCC(C2)N3)nn1
scaled lipid accumulation score [2]: ≤ -0.07

C[N+]1(C)[C@@H]2CC(OC(=O)[C@H](CO)c3ccccc3)C[C@H]1[C@@H]1O[C@@H]12 (single isomer, unassigned; (-)) [(-)-Scopolamine methyl nitrate]
scaled lipid accumulation score [2]: ≤ 0

CC(=O)O[C@H]1CC[C@@]2(C)C(=CC[C@@H]3[C@@H]2CC[C@]2(C)C(=O)CC[C@@H]32)C1 [Dehydroisoandosterone 3-acetate]
scaled lipid accumulation score: ≤ 0

CC(=O)O[C@H]1CC[C@@]2(C)C(=CC[C@@H]3[C@@H]2CC[C@]2(C)C(=O)CC[C@@H]32)C1 [Prasterone acetate]
scaled lipid accumulation score [2]: 0.103

CCN(CC)CCO[C@H]1CC[C@@]2(C)C(=CC[C@@H]3[C@@H]2CC[C@]2(C)C(=O)CC[C@@H]32)C1
scaled lipid accumulation score [1]: 0.116

CCN(CC)CCO[C@H]1CC[C@@]2(C)C(=CC[C@@H]3[C@@H]2CC[C@]2(C)C(=O)CC[C@@H]32)C1.Cl
scaled lipid accumulation score [2]: 1.39 (active)

CC(C)NC(C)Cc1ccc(I)cc1 (stereo unspecified) [Iofetamine hydrochloride]
scaled lipid accumulation score [2]: 0.757

COP(=S)(OC)Oc1ccc(SC)c(C)c1
scaled lipid accumulation score [2]: ≤ 0

CO[C@H](C)[C@](O)(C(=O)OCC1=CCN2CC[C@H](O)[C@@H]12)C(C)C [Heliotrine]
scaled lipid accumulation score: ≤ 0

CO/C1=C\C(C)=C\[C@@H](C)[C@@H](O)[C@@H](C)C/C(C)=C/C=C/[C@H](OC)[C@@H]([C@@H](C)[C@@H](O)[C@H](C)[C@@]2(O)C[C@@H](O)[C@H](C)[C@@H](C(C)C)O2)OC1=O [Bafilomycin A1]
scaled lipid accumulation score (library stock concentration: 800 uM): 1.08 (active)

CCCN(CCC)C1CCc2cccc(O)c2C1 (stereo unspecified) [8-Hydroxy-DPAT hydrobromide]
scaled lipid accumulation score [2]: 0.055

CCCN(CCC)C1CCc2cccc(O)c2C1 (stereo unspecified)
scaled lipid accumulation score [2]: ≤ -0.07

O=C(O)CCC(CP(=O)(O)O)C(=O)O (stereo unspecified) [PMPA (NAALADase inhibitor)]
scaled lipid accumulation score [2]: ≤ -0.006

CCCCC/C=C\C/C=C\C/C=C\C/C=C\CCCC(=O)NCCCC(=O)O [N-Arachidonoyl-.gamma.-Aminobutyric Acid]
scaled lipid accumulation score [1]: 0.032

CCN1C[C@]2(COC)CC[C@H](OC)[C@]34C5C[C@@H]6[C@@H](OC)C[C@@]7(OCO[C@@]7(C13)[C@@H](O)C24)C5[C@H]6OC (stereo partly specified) [Delcorine]
scaled lipid accumulation score: ≤ 0

CN(C)C(=S)SSC(=S)N(C)C [Thiram] [listing 1 of 2 here]
scaled lipid accumulation score (library stock concentration: 8.3 mM): 0.965 (active)

CN(C)C(=S)SSC(=S)N(C)C [Thiram] [listing 2 of 2 here]
scaled lipid accumulation score [2]: 0.163

Ic1ccccc1CNC1C2CCN(CC2)C1C(c1ccccc1)c1ccccc1 [L-703,606 oxalate salt hydrate]
scaled lipid accumulation score [2]: 0.063

CN1CCC(c2ccc(F)cc2)C(COc2ccc3c(c2)OCO3)C1 (stereo unspecified)
scaled lipid accumulation score [3]: 0.664

CCCCCC(/C=C/C=O)OO (stereo unspecified) [4-hydroperoxy 2-Nonenal]
scaled lipid accumulation score [1]: 0.019

O=C1NC(=O)c2c1c1c3ccccc3n3c1c1c2c2ccccc2n1[C@H]1CC[C@@H]3O1
scaled lipid accumulation score [7]: 0.338

COC(=O)[C@]1(O)C[C@@H]2O[C@@]1(C)n1c3ccccc3c3c4c(c5c6ccccc6n2c5c31)C(=O)NC4 [K-252a, Nocardiopsis sp.]
scaled lipid accumulation score [7]: 0.362

O=C1NC(=O)c2c1c1c3ccccc3n3c1c1c2c2ccccc2n1C1CCC3O1
scaled lipid accumulation score [2]: 1.3 (active)

Cc1sc2c(c1C)C(c1ccc(Cl)cc1)=N[C@H](CC(=O)OC(C)(C)C)c1nnc(C)n1-2
scaled lipid accumulation score [4]: ≤ 0 | scaled lipid accumulation score [5]: ≤ 0 | scaled lipid accumulation score [6]: ≤ 0 | scaled lipid accumulation score [2]: ≤ 0

CC[C@@]1(O)C[C@H](O[C@H]2C[C@H](N(C)C)[C@H](O)[C@H](C)O2)c2c(cc3c(c2O)C(=O)c2c(O)ccc(O)c2C3=O)[C@H]1C(=O)OC [Pyrromycin]
scaled lipid accumulation score [2]: ≤ 0

C[C@@H]1O[C@@H](O[C@@H]2C=C3CC[C@@H]4[C@H](CC[C@]5(C)[C@@H](c6ccc(=O)oc6)CC[C@]45O)[C@@]3(C)CC2)[C@H](O)[C@H](O)[C@H]1O [Proscillaridin A]
scaled lipid accumulation score: 0.768

C[C@@H]1O[C@@H](O[C@H]2C[C@@H](O)[C@]3(CO)[C@H]4[C@H](O)C[C@]5(C)[C@@H](C6=CC(=O)OC6)CC[C@]5(O)[C@@H]4CC[C@]3(O)C2)[C@H](O)[C@H](O)[C@H]1O [Ouabain] [listing 1 of 2 here]
scaled lipid accumulation score [2]: 1.13 (active)

C[C@@H]1CC[C@@]2(OC1)O[C@H]1C[C@H]3[C@@H]4CC=C5C[C@@H](O[C@@H]6O[C@H](CO)[C@@H](O[C@@H]7O[C@@H](C)[C@H](O)[C@@H](O)[C@H]7O)[C@H](O)[C@H]6O[C@@H]6O[C@@H](C)[C@H](O)[C@@H](O)[C@H]6O)CC[C@]5(C)[C@H]4CC[C@]3(C)[C@H]1[C@@H]2C [Dioscin]
scaled lipid accumulation score [7]: 0.577 | scaled lipid accumulation score [2]: 0.255

C[C@@H]1O[C@@H](O[C@H]2C[C@@H](O)[C@]3(CO)C4C(CC[C@]3(O)C2)[C@@]2(O)CC[C@H](C3=CC(=O)OC3)[C@@]2(C)C[C@H]4O)[C@H](O)[C@H](O)[C@H]1O (stereo partly specified) [Ouabain]
scaled lipid accumulation score [2]: 0.993 (active)

C[C@@H]1O[C@@H](O[C@@H]2C[C@@H](O)[C@]3(CO)[C@H]4[C@H](O)C[C@]5(C)[C@@H](C6=CC(=O)OC6)CC[C@]5(O)[C@@H]4CC[C@]3(O)C2)[C@H](O)[C@H](O)[C@H]1O [Ouabain]
scaled lipid accumulation score [2]: 1 (active)

C[C@@H]1O[C@@H](O[C@H]2C[C@@H](O)[C@]3(CO)[C@@H]4C(CC[C@]3(O)C2)[C@@]2(O)CC[C@H](C3COC(=O)C3)[C@@]2(C)C[C@H]4O)[C@H](O)[C@H](O)[C@H]1O (stereo partly specified) [Dihydroouabain]
scaled lipid accumulation score [2]: 0.964 (active)

C[C@@H]1O[C@@H](O[C@H]2C[C@@H](O)[C@]3(CO)[C@H]4[C@H](O)C[C@]5(C)[C@@H](C6=CC(=O)OC6)CC[C@]5(O)[C@@H]4CC[C@]3(O)C2)[C@H](O)[C@H](O)[C@H]1O [Ouabain] [listing 2 of 2 here]
scaled lipid accumulation score (library stock concentration: 8.6 mM): 0.734

— the supplement of paper PMC9135407
